{
  "source": "PubChem BioAssay",
  "note": "Results with a measured potency or affinity are listed apart. The source made the active and inactive calls. The limit is not given here; nearly all actives have IC50 up to about 0.98 µM.",
  "data": [
    {"molecular_target": "Calcium-dependent protein kinase 1 (Plasmodium falciparum (isolate 3D7)) (UniProt P62344)", "sequence (P62344 whole entry, looked up)": "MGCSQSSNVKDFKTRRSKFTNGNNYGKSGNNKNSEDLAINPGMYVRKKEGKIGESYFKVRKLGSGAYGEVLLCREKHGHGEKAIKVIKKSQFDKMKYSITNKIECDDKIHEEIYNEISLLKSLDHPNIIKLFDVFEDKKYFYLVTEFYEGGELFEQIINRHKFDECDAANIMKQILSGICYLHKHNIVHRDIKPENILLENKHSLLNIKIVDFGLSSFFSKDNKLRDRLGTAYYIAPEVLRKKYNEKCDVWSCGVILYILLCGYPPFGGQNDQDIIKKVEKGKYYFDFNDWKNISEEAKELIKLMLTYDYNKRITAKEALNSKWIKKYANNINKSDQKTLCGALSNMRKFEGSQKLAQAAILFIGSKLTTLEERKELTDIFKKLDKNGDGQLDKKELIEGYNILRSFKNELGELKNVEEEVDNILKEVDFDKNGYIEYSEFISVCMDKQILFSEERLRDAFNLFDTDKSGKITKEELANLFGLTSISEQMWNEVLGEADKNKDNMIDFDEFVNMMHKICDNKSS", "assay": "PfCDPK1 kinase inhibitors, biochemical, TCAMS library (AID 1159585);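 also: inhibitors leave more ATP so luminescence rises with inhibition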", "details": "recombinant PfCDPK1, Kinase-Glo ATP depletion luminescence", "values": [
      {"smiles": "O=C(Nc1ccc(-c2ccc(-c3nc4ccccc4[nH]3)cc2)cc1)Nc1ccc(Cl)c(Cl)c1", "outcome": "inactive"},
      {"smiles": "O=C(Nc1cccc(Cl)c1)OC1CCCN2CCCCC12", "note": "(stereo not given)", "outcome": "inactive"},
      {"smiles": "CCC(C)C(COC(=O)c1cc(OC)c(OC)c(OC)c1)N(C)CCN(C)C(COC(=O)c1cc(OC)c(OC)c(OC)c1)C(C)CC", "note": "(stereo not given)", "outcome": "inactive"},
      {"smiles": "COc1ccc(N2CCN(CCCCNCc3ccc(NC(=O)c4cc(Cl)cc(Cl)c4)cc3)CC2)c(OC)c1", "outcome": "inactive"},
      {"smiles": "O=C(C=Cc1ccc(Cl)c(Cl)c1)NCCCCCN1CCC(CCCNC(=O)/C=C/c2ccccc2)CC1", "outcome": "inactive"},
      {"smiles": "CCOc1ccc(CCCON2C(N)=NC(N)=NC2(C)C)cc1", "outcome": "inactive"},
      {"smiles": "CNCc1ccc(CN(C)c2nc(N)c3cc(OC)c(OC)cc3n2)cc1", "outcome": "inactive"},
      {"smiles": "COc1ccc2nccc([C@@H](O)CN3CCC(NCc4ccc5c(c4)NC(=O)C(C)S5)CC3)c2c1", "note": "(stereo not given in full)", "outcome": "inactive"},
      {"smiles": "N#Cc1ccc2nc(-c3cc(-c4cccc(F)c4)cnc3N)[nH]c2c1", "outcome": "inactive"},
      {"smiles": "O=C(Nc1ccc(S(=O)(=O)N2CCCC2)cc1)c1cc(-c2cccnc2)nc2ccc(Cl)cc12", "outcome": "inactive"},
      {"smiles": "Cn1nc2ccc3ccccc3c2nc1=N", "outcome": "inactive"},
      {"smiles": "CN(CCc1ccccn1)Cc1ccc(-c2ccc(-c3nc4ccccc4[nH]3)s2)cc1", "outcome": "inactive"},
      {"smiles": "O=C(COc1ccccc1)NC1CCN(c2ccnc3cc(Cl)ccc23)C1", "note": "(stereo not given)", "outcome": "inactive"},
      {"smiles": "O=C(Cc1ccc(Cl)cc1)Nc1cc(Cl)ccc1Cn1cnc(N2CCNCC2)cc1=O", "outcome": "inactive"},
      {"smiles": "COc1ccccc1-c1nc2nc(N)nc(N)c2nc1-c1ccccc1OC", "outcome": "inactive"},
      {"smiles": "CCC(=O)c1ccc(-c2ccc(=O)n(CC(=O)N(CCN(CC)CC)Cc3ccc(-c4ccc(C(F)(F)F)cc4)cc3)n2)cc1", "outcome": "inactive"},
      {"smiles": "CC(=O)Nc1ccc(C2NC(=O)NC(c3ccccc3)=C2c2nc3ccccc3s2)cc1", "note": "(stereo not given)", "outcome": "inactive"},
      {"smiles": "Cc1cccc2[nH]c(-c3ccc(-c4cccc(CNCCCNS(C)(=O)=O)c4)cc3)nc12", "outcome": "inactive"},
      {"smiles": "Cc1cccc2[nH]c(-c3ccc(-c4ccc(CNCCNC(=O)c5ccnn5C)cc4)cc3)nc12", "outcome": "inactive"},
      {"smiles": "COc1cc(NC(=O)N2CCOC(CCN3CCC(c4ccccc4)CC3)(c3ccc(Cl)c(Cl)c3)C2)cc(OC)c1OC", "note": "(stereo not given)", "outcome": "inactive"},
      {"smiles": "CN1CCN(Cc2ccc(-c3ccc4c(Nc5ccc(F)cc5Cl)ccnc4c3)o2)CC1", "outcome": "inactive"},
      {"smiles": "CN1CCN(CCCN(Cc2ccc(-c3ccc(CNC4CCCC4)cc3)cc2)C(=O)CCC2CCCC2)CC1", "outcome": "inactive"},
      {"smiles": "N#Cc1cccc(C(=O)Nc2ccc(-c3ccc(CN4CCCC4)cc3)cc2)c1", "outcome": "inactive"},
      {"smiles": "C=CCc1cc(C2CCN(CCCCNC(=O)c3ccc(-c4ccc(C#N)cc4)cc3)CC2)c(OCC(N)=O)c2c1CCCC2", "outcome": "inactive"},
      {"smiles": "CN(C)Cc1ccc(CN2CCN(CCOc3ccc(-c4ccc(Cl)cc4)cc3)CC2)o1", "outcome": "inactive"},
      {"smiles": "COc1ccc2nccc([C@@H](O)CN3CCC(NCc4ccc5c(c4)NC(=O)CS5)CC3)c2c1", "outcome": "inactive"},
      {"smiles": "O=C(c1ccc([N+](=O)[O-])o1)N1CCN(c2nc3c(F)cc(F)cc3s2)CC1", "outcome": "inactive"},
      {"smiles": "CC1(C)C[C@@H]2C[C@@](C)(CN2C(=O)c2cc(C(C)(C)C)nn2Cc2ccccc2)C1", "outcome": "inactive"},
      {"smiles": "CCCCCCCNCc1c(O)ccc2c(CNCCCCCCC)c(O)ccc12", "outcome": "inactive"},
      {"smiles": "COc1cc2c(cc1OC)CN(CCCCNC(=O)c1ccc(NC(=O)c3cc(Cl)cc(Cl)c3)cc1)CC2", "outcome": "inactive"},
      {"smiles": "COc1c(OC)c(OC)c2ccccc2c1CNCCCCCCNCc1c(OC)c(OC)c(OC)c2ccccc12", "outcome": "inactive"},
      {"smiles": "Oc1ccccc1CN1CCC2(CCCN(Cc3ccccc3F)C2)C1", "note": "(stereo not given)", "outcome": "inactive"},
      {"smiles": "CC(C)C(=O)NC(Nc1ccc([N+](=O)[O-])cc1)C(Cl)(Cl)Cl", "note": "(stereo not given)", "outcome": "inactive"},
      {"smiles": "Fc1ccc2nc(-c3ccc(-c4cccc(CN5CCN(c6ccncc6)CC5)c4)cc3)[nH]c2c1", "outcome": "inactive"},
      {"smiles": "O=C(NC1CCCCN(Cc2ccc3c(c2)OCCO3)C1)c1cc(-c2ccccc2F)cs1", "note": "(stereo not given)", "outcome": "inactive"},
      {"smiles": "CN(C)c1cc(NC(=O)Nc2ccccc2)c2ccccc2n1", "outcome": "inactive"},
      {"smiles": "CCc1c(CCNCCCCCCNCCc2ccc(OC)c(OC)c2C)ccc(OC)c1OC", "outcome": "inactive"},
      {"smiles": "CC(C)c1ccc(NC(=O)Nc2ccc(CCNCCCc3ccccc3)cc2)cc1", "outcome": "inactive"},
      {"smiles": "CCOc1ccc(NC(=O)c2cccc(CN3CCCN(Cc4cccc(O)c4)CC3)c2)cc1", "outcome": "inactive"},
      {"smiles": "CN(C)CCCOc1ccc(CN2CC[C@H](NC(=O)c3ccc(Cl)c(Cl)c3)C2)cc1Cl", "outcome": "inactive"}
    ]}
  ]
}
